Measured values from PubChem BioAssay (NCI).
Compounds without any hit were thinned out: in the full panel of roughly 83,000, 20% have a hit.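 Percent growth is the endpoint: 0 to 100 indicates growth inhibition (40 means 60% inhibition), 0 means no net growth, and negative values indicate cell death.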 Values without a mark were called inactive. The source made the active and inactive calls. Rule for the calls: active = growth percent below 10; inactive = the rest.

Legend:
Assay in all cases: NCI-60 one-dose screen, 48 h (100 = growth as untreated, 0 = no growth, -100 = all killed)
Conditions in all cases: 10 µM unless noted
DU-145 prostate = test system: DU-145 prostate
K-562 leukemia = test system: K-562 leukemia
MALME-3M melanoma = test system: MALME-3M melanoma
MDA-MB-231 breast = test system: MDA-MB-231 breast
RXF 393 renal = test system: RXF 393 renal
SF-268 CNS = test system: SF-268 CNS
SF-539 CNS = test system: SF-539 CNS
UACC-257 melanoma = test system: UACC-257 melanoma
M14 melanoma = test system: M14 melanoma

SMILES	growth (DU-145 prostate)	growth (K-562 leukemia)	growth (MALME-3M melanoma)	growth (MDA-MB-231 breast)	growth (RXF 393 renal)	growth (SF-268 CNS)	growth (SF-539 CNS)	growth (UACC-257 melanoma)	growth (M14 melanoma)
N=C(N)c1ccc(-c2ccc(-c3cc(Cl)cc(Cl)c3)o2)nc1	-91.9% (active)	-65.6% (active)	-58.9% (active)	-77.3% (active)	67%	-67.1% (active)	-90.9% (active)	-81.1% (active)	-76.4% (active)
CCOP(=O)(O)OP(=O)(O)OCC	105%	89%	98.1%	112%	118%	100%	105%	105%	100%
Nc1ccc(C(OC(=O)c2cc3ccccc3c(Cc3c(O)c(C(=O)OC(c4ccc(N)cc4)(c4ccc(N)cc4)c4ccc(N)cc4)cc4ccccc34)c2O)(c2ccc(N)cc2)c2ccc(N)cc2)cc1	21.9%	7.72% (active)	5.78% (active)	-9.83% (active)	28%	24.6%	10.3%	6.17% (active)	14.9%
Cn1nc(C(F)(F)F)cc1-c1cc(Cl)c(OCc2ccc(Cl)cc2)c(-c2ccc(Cl)c(C(F)(F)F)c2)c1O	11.5%	8.16% (active)	-26.5% (active)	-21.8% (active)	-17.6% (active)	2.82% (active)	-12.5% (active)	1.55% (active)	-13.5% (active)
O=C(NC1CC1)c1ccc(-c2nc3ccc4[nH]ncc4c3c3c2CCCC3)cc1	38.2%	24.4%	53.8%	45.7%	-9.49% (active)	35.1%	31.3%	60.2%	44.7%
CCc1ccc(-c2ccc(NC3CCCCCC3)nn2)cc1S(N)(=O)=O	114%	112%	104%	109%	115%	117%	98.9%	100%	104%
Clc1cc(Br)ccc1-c1ccc(CNCC2CCNCC2)o1	62.4%	18.9%	-4.35% (active)	50.8%	64.8%	45%	29.6%	79.6%	55.2%
CC(=O)O[C@H]1[C@H](CC#CC#CC[C@@H]2C[C@]3(C)[C@H]4CC=C5[C@H]6[C@@H](C)[C@H](C)CC[C@]6(C(=O)NCCCCCCCCN)CC[C@@]5(C)[C@]4(C)CC[C@H]3C(C)(C)[C@H]2OC(C)=O)C[C@]2(C)[C@H]3CC=C4[C@H]5[C@@H](C)[C@H](C)CC[C@]5(C(=O)NCCCCCCCCN)CC[C@@]4(C)[C@]3(C)CC[C@H]2C1(C)C	110%	108%	105%	103%	94.6%	102%	94.1%	106%	102%
CCOC(C)(c1ccc(Cl)cc1)C1CCNCC1 (stereo not given)	102%	65.3%	99.9%	102%	109%	115%	88.1%	78.2%	86.6%
CN(C)c1ccc(N2Cc3ccccc3OC3=C2C(=O)c2c(O)ccc(O)c2C3=O)cn1	-97.3% (active)	-20.8% (active)	-76.9% (active)	-93.6% (active)	-87% (active)	-32.5% (active)	-63% (active)	-89.9% (active)	-88.6% (active)
O=C(Oc1c(Cl)c(Cl)c(Cl)c(Cl)c1Cl)C1CCCN1C(=O)OCc1ccccc1 (stereo not given)	60.9%	17.3%	72.3%	69.1%	92.2%	42.2%	50.5%	82.1%	78.9%
COc1cccc(/C=N/N=C(N)N)c1	102%	94.5%	111%	91.4%	106%	101%	84.5%	97.1%	93.8%
COc1cc(NC(C)CCCN)c2ncccc2c1Sc1ccc(Cl)cc1 (stereo not given)	76.3%	-33.2% (active)	82.4%	36%	57.9%	70.5%	75.9%	65.1%	27.5%
COc1ccc(-c2cnc3ccnn3c2-c2cc(OC)c(OC)c(OC)c2)cc1	20%	5.43% (active)	67.5%	50.3%	1.8% (active)	53.3%	-13.4% (active)	58.4%	21.5%
O=C1C(Cl)=C(N/N=c2/[nH][nH]/c(=N/NC3=C(Cl)C(=O)c4ccccc4C3=O)c3ccccc23)C(=O)c2ccccc21	108%	9.7% (active)	84.8%	42.8%	73.7%	41.7%	47.3%	97.7%	92.8%
